Assay results taken from PubChem BioAssay (Tox21).
Activity calls are given as the source filed them. Unless noted, the call rests on the fitted dose curve; in most records, active means well fitted curve in the direction sought with a large enough effect in the repeat runs; inconclusive means weak or mixed curves; inactive means no such curve, though single readings can be large; an effect the other way counts as inactive or inconclusive.

Assays:
[1] = qHTS assay to identify small molecule antagonists of the thyroid receptor (TR) signaling pathway - cell viability counter screen (AID 743064); further: nearly all actives have a fitted effect of over 50% in size; further: potency means the concentration at half of the fitted maximal effect
In short: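 Same-well viability check: GH3.TRE-Luc cells stimulated with 1 nM T3 alongside test compound for 23.5 h, followed by CellTiter-Fluor fluorescence.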

[2] = tested on: thyroid hormone receptor (rat, GH3 cells); assay: qHTS assay to identify small molecule agonists of the thyroid receptor (TR) signaling pathway (AID 743066; calls by dose curve)
[3] = molecular target: Estrogen receptor (Homo sapiens) (UniProt P03372); assay: qHTS assay to identify small molecule antagonists of the estrogen receptor alpha (ER-alpha) signaling pathway (AID 743069; active means well fitted curve in the direction sought with a large enough effect in the signal ratio in the repeat runs, not every such curve was filed as active; inconclusive means weak or mixed curves, or effect the other way; inactive means no such curve, though single readings can be large or run the other way; the % refers to the signal ratio)
Estrogen receptor (Homo sapiens), sequence (P03372 whole entry, looked up): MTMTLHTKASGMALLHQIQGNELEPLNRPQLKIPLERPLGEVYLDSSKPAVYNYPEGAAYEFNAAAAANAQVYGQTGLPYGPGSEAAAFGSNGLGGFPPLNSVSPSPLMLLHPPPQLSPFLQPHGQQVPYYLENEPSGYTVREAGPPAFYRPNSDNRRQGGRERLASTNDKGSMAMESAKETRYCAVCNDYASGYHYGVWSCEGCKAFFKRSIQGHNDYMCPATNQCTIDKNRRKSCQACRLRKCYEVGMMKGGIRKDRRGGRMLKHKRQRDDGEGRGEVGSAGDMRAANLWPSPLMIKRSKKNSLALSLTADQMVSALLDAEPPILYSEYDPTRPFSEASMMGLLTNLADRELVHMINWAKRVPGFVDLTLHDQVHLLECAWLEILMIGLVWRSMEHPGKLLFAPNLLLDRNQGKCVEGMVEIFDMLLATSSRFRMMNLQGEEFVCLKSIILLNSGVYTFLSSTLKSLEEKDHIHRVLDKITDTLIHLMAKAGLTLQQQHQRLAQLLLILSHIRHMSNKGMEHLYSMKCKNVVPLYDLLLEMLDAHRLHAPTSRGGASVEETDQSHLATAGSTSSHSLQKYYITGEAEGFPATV
In short: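 Beta-lactamase FRET fluorescence is read after 2 hr at room temperature with LiveBLAzer B/G substrate. Before that, ER-alpha-bla HEK293 cells sit 4 hr after plating, then receive compound plus 17beta-estradiol and incubate 18 hr at 37C.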

[4] = qHTS assay to identify small molecule antagonists of the estrogen receptor alpha (ER-alpha) signaling pathway - cell viability counter screen (AID 743074; calls by dose curve;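 further: HEK293 cells carrying ER-alpha-UAS-bla reporter stimulated with 17beta-estradiol; nearly all actives have a fitted effect of over 45% in size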; further: potency means the concentration at half of the fitted maximal effect)
[5] = molecular target: Estrogen receptor (Homo sapiens) (UniProt P03372); assay: qHTS assay to identify small molecule agonists of the estrogen receptor alpha (ER-alpha) signaling pathway (AID 743075; calls by dose curve;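 further: HEK293 GripTite cells with ER-alpha and UAS-driven beta-lactamase reporter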; further: potency means the concentration at half of the fitted maximal effect)
[6] = molecular target: Estrogen receptor (Homo sapiens) (UniProt P03372); assay: qHTS assay to identify small molecule agonists of the estrogen receptor alpha (ER-alpha) signaling pathway using the BG1 cell line (AID 743079); details: BG1Luc4E2 cells, ERE-luciferase agonist, 22 h; activation: at 70.3 µM (top of the series); further: nearly all actives have a fitted effect of over 20% in size; further: potency means the concentration at half of the fitted maximal effect
[7] = qHTS assay to identify small molecule antagonists of the estrogen receptor alpha (ER-alpha) signaling pathway using the BG1 cell line (AID 743080; calls by dose curve;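 further: BG1 cells stimulated with 17beta-estradiol alongside compound; nearly all actives have a fitted effect of over 25% in size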; further: potency means the concentration at half of the fitted maximal effect)
In short: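 Luminescence from a 4×ERE-luciferase reporter in BG1-Luc-4E2 cells served as read-out. Cells, pre-cultured 5 days in stripped-serum phenol-red-free medium, were exposed to compound with 17beta-estradiol co-stimulation for 21.5 h at 37 C.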

[8] = qHTS assay to identify small molecule antagonists of the estrogen receptor alpha (ER-alpha) signaling pathway using the BG1 cell line - cell viability counter screen (AID 743081);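 further: compound given together with 17beta-estradiol as the ER stimulus; nearly all actives have a fitted effect of over 45% in size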; further: potency means the concentration at half of the fitted maximal effect
[9] = qHTS assay to identify aromatase inhibitors - cell viability counter screen (AID 743084);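 further: cells stimulated with testosterone during compound exposure; nearly all actives have a fitted effect of over 55% in size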; further: potency means the concentration at half of the fitted maximal effect
[10] = molecular target: Aryl hydrocarbon receptor (Homo sapiens) (UniProt P35869); assay: qHTS assay to identify small molecule that activate the aryl hydrocarbon receptor (AhR) signaling pathway (AID 743085); further: nearly all actives have a fitted effect of over 15% in size; further: potency means the concentration at half of the fitted maximal effect;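 on activation: HG2L7.5c1 human HepG2 liver cells with stably integrated DRE-driven firefly reporter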
Aryl hydrocarbon receptor (Homo sapiens), sequence (P35869 whole entry, looked up): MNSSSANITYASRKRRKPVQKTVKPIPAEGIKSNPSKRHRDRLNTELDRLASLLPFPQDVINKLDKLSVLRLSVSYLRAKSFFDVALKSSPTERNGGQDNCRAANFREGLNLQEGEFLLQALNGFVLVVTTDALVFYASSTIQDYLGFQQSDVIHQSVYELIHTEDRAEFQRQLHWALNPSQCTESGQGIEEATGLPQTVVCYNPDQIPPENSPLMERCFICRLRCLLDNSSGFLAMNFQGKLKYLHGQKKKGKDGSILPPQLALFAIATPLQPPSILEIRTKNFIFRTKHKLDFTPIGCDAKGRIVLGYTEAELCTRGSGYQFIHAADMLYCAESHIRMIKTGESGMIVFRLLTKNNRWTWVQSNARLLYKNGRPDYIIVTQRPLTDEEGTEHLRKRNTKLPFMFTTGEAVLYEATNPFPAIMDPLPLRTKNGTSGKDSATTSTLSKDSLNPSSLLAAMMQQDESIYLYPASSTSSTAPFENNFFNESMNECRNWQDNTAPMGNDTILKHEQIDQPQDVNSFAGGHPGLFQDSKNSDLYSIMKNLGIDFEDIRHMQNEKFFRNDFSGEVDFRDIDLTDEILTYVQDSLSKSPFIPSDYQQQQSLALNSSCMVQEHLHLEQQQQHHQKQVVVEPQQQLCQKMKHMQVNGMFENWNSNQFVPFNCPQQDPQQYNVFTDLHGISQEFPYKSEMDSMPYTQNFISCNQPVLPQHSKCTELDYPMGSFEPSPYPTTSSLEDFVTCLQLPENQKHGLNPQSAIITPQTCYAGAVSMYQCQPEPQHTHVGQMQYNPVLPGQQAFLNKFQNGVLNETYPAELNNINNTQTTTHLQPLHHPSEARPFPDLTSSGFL
In short: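 Reporter assay in engineered HepG2 line HG2L7.5c1, whose plasmid carries twenty dioxin responsive elements upstream of firefly luciferase. Treatment lasted 24 h at 37C; ONE-Glo luminescence gauged induction.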

[11] = qHTS assay to identify small molecule that activate the aryl hydrocarbon receptor (AhR) signaling pathway - cell viability counter screen (AID 743086); further: nearly all actives have a fitted effect of over 45% in size; further: potency means the concentration at half of the fitted maximal effect
In short: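 HepG2-AhR-luc (HG2L7.5c1) cells, 4000/well, treated 24 h at 37 C with compound; viability measured as CellTiter-Fluor fluorescence after 30 min in the same wells as the luciferase read.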

[12] = molecular target: Peroxisome proliferator-activated receptor gamma (Homo sapiens) (UniProt P37231); assay: qHTS assay to identify small molecule antagonists of the peroxisome proliferator-activated receptor gamma (PPARg) signaling pathway (AID 743191; calls by dose curve; further: nearly all actives have a fitted effect of over 30% in size)
Peroxisome proliferator-activated receptor gamma (Homo sapiens), sequence (P37231 whole entry, looked up): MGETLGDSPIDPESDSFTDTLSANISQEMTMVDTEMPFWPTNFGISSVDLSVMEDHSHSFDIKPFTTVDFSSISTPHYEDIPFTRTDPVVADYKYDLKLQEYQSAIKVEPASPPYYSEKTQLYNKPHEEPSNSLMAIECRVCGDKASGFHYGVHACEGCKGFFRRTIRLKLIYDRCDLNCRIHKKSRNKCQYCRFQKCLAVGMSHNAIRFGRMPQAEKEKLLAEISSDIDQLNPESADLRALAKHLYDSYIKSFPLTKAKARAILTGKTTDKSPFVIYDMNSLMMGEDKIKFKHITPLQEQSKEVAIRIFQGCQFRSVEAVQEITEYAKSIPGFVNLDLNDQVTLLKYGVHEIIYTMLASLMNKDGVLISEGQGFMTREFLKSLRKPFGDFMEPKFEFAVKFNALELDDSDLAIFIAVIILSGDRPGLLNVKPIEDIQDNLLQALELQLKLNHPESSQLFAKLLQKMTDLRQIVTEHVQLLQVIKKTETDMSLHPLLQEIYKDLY
In short: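 GeneBLAzer PPARg UAS-bla HEK293H cells, 5 h post-plating, exposed to compounds 17 h at 37C. LiveBLAzer B/G FRET substrate added for 1 h at room temperature; beta-lactamase reporter read by fluorescence intensity.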

[13] = qHTS assay to identify small molecule antagonists of the peroxisome proliferator-activated receptor gamma (PPARg) signaling pathway - cell viability counter screen (AID 743194); details: Potency: co-treated with 50 nM rosiglitazone unless noted; further: nearly all actives have a fitted effect of over 55% in size; further: potency means the concentration at half of the fitted maximal effect
In short: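 Cytotoxicity counter screen in PPARg-bla HEK293H cells, same wells as reporter assay. Compounds plus 50 nM rosiglitazone (final) for 17 h at 37 C, then viability read by CellTiter-Glo luminescence.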

[14] = qHTS assay for small molecule agonists of the antioxidant response element (ARE) signaling pathway (AID 743202; active means well fitted activation curve with a large enough effect in the signal ratio in the repeat runs, not every such curve was filed as active; inconclusive means weak or mixed curves, or effect the other way; inactive means no such curve, though single readings can be large or run the other way; the % refers to the signal ratio)
In short: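 HepG2 ARE-bla reporter line, 2,000 cells/well; 5 h preincubation 37 C/5% CO2; compound (DMSO) 16 h 37 C; B/G FRET substrate 2 h RT; fluorescence intensity.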

[15] = qHTS assay for small molecule agonists of the antioxidant response element (ARE) signaling pathway - cell viability counter screen (AID 743203; calls by dose curve; further: nearly all actives have a fitted effect of over 55% in size; further: potency means the concentration at half of the fitted maximal effect)
In short: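 ATP content via CellTiter-Glo luminescence served as the viability measure. Cells: ARE-bla HepG2, 2,000 per well. Exposure: 16 hrs, 37C/5% CO2.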

[16] = qHTS assay for small molecule activators of the heat shock response signaling pathway - cell viability counter screen (AID 743209); further: nearly all actives have a fitted effect of over 50% in size
In short: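 Compounds dissolved in DMSO were added to overnight-plated HSE-bla HeLa cells and left 5 h at 37 C. Cell viability was quantified by luminescence using CellTiter-Glo.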

[17] = qHTS assay for small molecule activators of the heat shock response signaling pathway (AID 743210; active means well fitted activation curve with a large enough effect in the signal ratio in the repeat runs, with a control signal flat, not every such curve was filed as active; inconclusive means weak or mixed curves; the % refers to the signal ratio;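 further: HeLa cells with beta-lactamase reporter driven by heat shock elements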)
In short: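 Beta-lactamase reporter read-out: FRET substrate fluorescence after 2.5 h at RT, following 5 h compound treatment at 37 C of HeLa cells carrying HSE-driven bla reporter; quantitative HTS format.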

Aromatase (Homo sapiens) = Aromatase (Homo sapiens) (UniProt P11511); assay: qHTS assay to identify aromatase inhibitors (AID 743083); further: nearly all actives have a fitted effect of over 55% in size
Aromatase (Homo sapiens), sequence (P11511 whole entry, looked up): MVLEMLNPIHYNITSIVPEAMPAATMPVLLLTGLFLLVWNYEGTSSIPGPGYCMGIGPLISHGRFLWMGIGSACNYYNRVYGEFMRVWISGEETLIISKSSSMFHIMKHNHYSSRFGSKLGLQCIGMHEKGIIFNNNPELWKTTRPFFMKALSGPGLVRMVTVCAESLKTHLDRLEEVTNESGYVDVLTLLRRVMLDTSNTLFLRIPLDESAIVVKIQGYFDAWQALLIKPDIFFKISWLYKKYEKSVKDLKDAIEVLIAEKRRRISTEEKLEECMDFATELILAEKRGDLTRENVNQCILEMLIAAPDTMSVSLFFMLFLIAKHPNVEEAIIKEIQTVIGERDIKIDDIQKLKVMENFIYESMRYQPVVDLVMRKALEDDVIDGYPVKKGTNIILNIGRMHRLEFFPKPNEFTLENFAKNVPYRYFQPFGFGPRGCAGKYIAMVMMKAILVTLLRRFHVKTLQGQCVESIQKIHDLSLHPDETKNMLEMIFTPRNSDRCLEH

[18] = molecular target: Peroxisome proliferator-activated receptor gamma (Homo sapiens) (UniProt P37231); assay: qHTS assay to identify small molecule agonists of the peroxisome proliferator-activated receptor gamma (PPARg) signaling pathway (AID 743094; active means well fitted activation curve with a large enough effect in the signal ratio in the repeat runs, not every such curve was filed as active; inconclusive means weak or mixed curves, or effect the other way; inactive means no such curve, though single readings can be large or run the other way; the % refers to the signal ratio)
In short: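 Agonism was assessed in a beta-lactamase reporter system, HEK293H cells with a stably integrated UAS-bla construct under PPARg control; the 17 h treatment at 37C preceded a 1 h room-temperature FRET substrate read.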

[19] = qHTS assay to identify small molecule antagonists of the thyroid receptor (TR) signaling pathway (AID 743065)
In short: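 GH3.TRE-Luc rat pituitary cells (two TREs driving luciferase) were dosed with compound, then stimulated with 1 nM T3 (final) for 23.5 h at 37 C. ONE-Glo luminescence was the read-out, with CellTiter-Fluor fluorescence as the cytotoxicity counter-screen.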

Measured: Potency

CC1(C)C(C=C(Cl)Cl)C1C(=O)OC(C#N)c1ccc(F)c(Oc2ccccc2)c1 (stereo not drawn)
not listed: [17] | Aromatase (Homo sapiens) | [18] | [19]
inactive: all other assays above

Oc1cc(Cl)cc(Cl)c1
not listed: [3] | [10] | [13] | [14] | [16] | Aromatase (Homo sapiens) | [18] | [19]
inactive: all other assays above

CC1=C2C[C@H]3[C@@H](CC=C4C[C@@H](O)CC[C@@]43C)[C@@H]2CC[C@]12O[C@@H]1C[C@H](C)CN[C@H]1[C@H]2C
not listed: [8] | [9] | [11] | [12] | [13] | [14] | [19]
inactive: all other assays above

Cc1ccccc1OP(=O)(Oc1ccccc1C)Oc1ccccc1C
inactive: [5] | [7] | [8] | [9] | [18] | [12] | [16]
active: [1] 54700 nM | [19] 54700 nM | [6] 3870 nM

CCOP(=S)(OCC)Oc1cc(C)nc(N(CC)CC)n1
inactive: [1] | [2] | [5] | [8] | [9] | [11] | [18] | [15] | [16] | [17]
active: [7] 34400 nM | [10] 2730 nM

Clc1ccc(C2(Cn3cncn3)OCCO2)c(Cl)c1
not listed: [2] | [12] | [13] | [14] | [18] | [19]
inactive: all other assays above

CC(=O)C(Cl)C(=O)N(C)C (stereo not drawn)
not listed: [10] | [12] | [13] | [14] | [19]
inactive: all other assays above

[F][Sn]([c]1ccccc1)([c]1ccccc1)[c]1ccccc1
active: [1] 770 nM | [19] 386 nM | [4] 1100 nM | [5] 2190 nM [inconclusive] | [7] 1930 nM | [8] 7700 nM | [9] 3060 nM | [11] 3860 nM | [13] 616 nM | [15] 344 nM
inactive: [10]
